This is an account of results in PubChem BioAssay AID1508602 (The Scripps Research Institute Molecular Screening Center, 2020).

Molecules are shown by their SMILES. Among all 650,000 compounds or so, about 6,800 (1%) were called active. Cut-off read from the data, not from the text of the source: active = activation above about 4.9%; inactive = the rest. The full list was thinned out, with actives kept by preference.

For this assay, the target named is G-protein coupled receptor 151 (Homo sapiens) (UniProt Q8TDV0). Briefly: activators of human GPR151, primary screen, cell-based, PathHunter beta-arrestin, luminescence (AID 1508602).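 Note: 0% = median of compound wells and 100% = cells with positive control.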 The following applies: PathHunter beta-arrestin GPR151 cells, at 11.2 µM, active compounds read high.
Chain of G-protein coupled receptor 151 (Homo sapiens) (Q8TDV0 whole entry, looked up): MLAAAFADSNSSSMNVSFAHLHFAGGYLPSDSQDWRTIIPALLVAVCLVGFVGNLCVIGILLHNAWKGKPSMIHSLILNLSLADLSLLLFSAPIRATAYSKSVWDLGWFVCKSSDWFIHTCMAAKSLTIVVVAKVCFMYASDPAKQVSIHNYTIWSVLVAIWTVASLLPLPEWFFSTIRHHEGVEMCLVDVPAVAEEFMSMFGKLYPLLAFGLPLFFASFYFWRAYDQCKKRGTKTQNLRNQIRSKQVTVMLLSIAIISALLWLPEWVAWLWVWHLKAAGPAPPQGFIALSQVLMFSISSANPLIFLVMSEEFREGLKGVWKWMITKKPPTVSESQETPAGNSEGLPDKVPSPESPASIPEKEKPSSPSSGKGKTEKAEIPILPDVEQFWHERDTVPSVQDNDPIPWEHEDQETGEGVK
For `O=C(Nc1cccc(N2CCC(NCC3COc4ccccc4O3)CC2)c1)c1cccnc1` (stereo not drawn), the activation was 0.419% (inactive).

As for `C(=N\N1CCN(c2ccccn2)CC1)/C1=C(N2CCOCC2)C(=C/c2ccccc2)/CC1`, the activation is 6.77% (active).

Take `CCCc1cc(=O)[nH]c(SCC(=O)Nc2ccc(C(N)=O)cc2)n1`: the activation is -0.889% (inactive).

For `CCOc1ccc(NS(=O)(=O)c2ccc(Cl)cc2)cc1`, the activation was 2.4% (inactive).

Turning to `Cc1ccc(S(=O)(=O)N2CCN(Cc3ccc(F)cc3)CC2)cc1`, the activation was -0.354% (inactive).

Take `Fc1ccccc1OCCSc1nc2ccccc2o1`: the activation was 4.92% (active).

Turning to `COc1ccc(NC(=O)CSc2nc3n[nH]c(C)c3c(=N)n2-c2ccccc2Cl)c(OC)c1`, the activation was 0.84% (inactive).

With `COc1cc(C2C3=C(CC(C)(C)CC3=O)Nc3ccc4ncccc4c32)ccc1OC(C)=O` (stereo not drawn), the activation is -0.317% (inactive).

For the compound `COc1ccc(C(=O)N2CCC(C(N)=O)CC2)cc1OC`, the activation was 1.14% (inactive).

For `Cc1sc2nc(Cc3ccccc3)[nH]c(=O)c2c1C`, the activation was 0.303% (inactive).

For the compound `CCc1ccc(-c2ccc(C3CCC(CC)CC3)cc2)nc1` (stereo not drawn), the activation was 10.7% (active).

In the case of `CCc1cc(C(=O)N2CCCCC2C)cs1` (stereo not drawn), the activation is 1.3% (inactive).

`Cc1ccc(-c2nnc(N3CCOCC3)c3ccccc23)cc1S(=O)(=O)N1CCN(C)CC1`: the activation was 5.54% (active).

As to `CC12CCC(C(=O)Nc3c(Cl)cccc3Cl)(CC1=O)C2(C)C` (stereo not drawn), the activation was -0.214% (inactive).

Turning to `COc1ccc(C(=O)c2snc(Nc3ccccc3)c2N)cc1`, the activation is 0.834% (inactive).

In the case of `CC12CCC(C(=O)NC3CCCCC3)(OC1=O)C2(C)C` (stereo not drawn), the activation was 4.96% (active).

Consider `COc1ccc(NC(=O)Cn2nnc(-c3ccccc3NC(=O)c3cccc(C)c3)n2)cc1`, for which the activation was -0.639% (inactive).

With `CCOC(=O)Nc1c(C(=O)OC)[nH]c2ccc(C)cc12`, the activation is -1.5% (inactive).

For the compound `Cn1ccc(CC(=O)N2CCOc3ccc(CN4CCCC4)cc3C2)c1`, the activation is -0.228% (inactive).

Turning to `CCN(CC)c1ccc(CN2C[C@@H](NCc3ccc4ccccc4c3)C[C@H]2C(=O)NC)cc1`, the activation was 0.619% (inactive).

For `O=c1c(Cl)c(-c2ccccc2)oc2ccccc12`, the activation was -1.04% (inactive).

`Nc1nnnn1/N=C\c1ccc(O)c(O)c1`: the activation is 0.149% (inactive).

Regarding `COC(=O)NNC(=S)Nc1cc(S(=O)(=O)N(C)C)ccc1C`, the activation is 6.15% (active).

With `CCC(C)OC(=O)C1=C(C)NC2=C(C(=O)CC(c3ccccc3)C2)C1c1ccccc1OCc1ccccc1` (stereo not drawn), the activation is 1.93% (inactive).

For `COc1ccccc1N1CCN(CCNC(=O)c2ccc(F)cc2)CC1`, the activation was -2.55% (inactive).

Turning to `O=C(O)CN1C(=O)CC(N2C(=O)/C(=C/c3ccc(F)cc3)SC2=S)C1=O` (stereo not drawn), the activation is -1.59% (inactive).

Turning to `COc1ccc(NS(=O)(=O)c2cc3c4c(c2)CC(=O)N4CCC3)cc1Cl`, the activation was 3.82% (inactive).

Turning to `O=C(O)CCC(=O)N1N=C(c2ccc(O)cc2)CC1c1ccc(Br)cc1` (stereo not drawn), the activation is 0.932% (inactive).

Take `CCC(C)C(=O)NCc1nnc2n1CCN(C(=O)c1sc(C)nc1C)CC2` (stereo not drawn): the activation was -0.99% (inactive).

For the compound `COc1cccc(/C=N/NC(=O)CSc2nc(C)cc(C)n2)c1OC`, the activation was 1.66% (inactive).

Regarding `CCN1/C(=C/c2ccc3cc(C)ccc3[n+]2CC)Sc2ccc(OC)cc21`, the activation was 1.84% (inactive).

As to `Cc1ccc(C(C)(C)C)c(OCCN2CCNCC2)c1`, the activation was 0.932% (inactive).

As to `CN(C)S(=O)(=O)Nc1ccc(N2CCC(NCc3cc4ccccc4[nH]3)CC2)cc1`, the activation was -0.741% (inactive).

As for `CCOc1ccc(N2C(=O)C3C4c5ccccc5C(C(C)O)(c5ccccc54)C3C2=O)cc1` (stereo not drawn), the activation was 4.96% (active).

For `C=CCNC(=O)/C(=C/c1ccc(Cl)cc1)NC(=O)c1ccccc1`, the activation was 3.04% (inactive).

For the compound `O=C(NCc1ccccc1)N(CCN1CCCC1)Cc1cc2cc3c(cc2[nH]c1=O)OCO3`, the activation is -0.475% (inactive).

For the compound `CC(C)CNC(=O)C(C)N(c1ccccc1)S(C)(=O)=O` (stereo not drawn), the activation is 1.91% (inactive).

`CC(C)CCn1nnnc1CN1CCN(c2ccccc2F)CC1`: the activation was -0.0283% (inactive).

`CCCC(C)NS(=O)(=O)c1ccc(OCC(=O)OC)cc1` (stereo not drawn): the activation was 0.348% (inactive).

Turning to `COc1cccc(NC(=O)CSc2nnc(-c3ccc(NS(C)(=O)=O)cc3)o2)c1`, the activation is 0.627% (inactive).

On to `O=C(Cn1nc(-c2ccc3c(c2)OCCO3)ccc1=O)Nc1cccc(C(=O)NC2CC2)c1`, for which the activation is 0.799% (inactive).

In the case of `O=C(Nc1ccc(Br)cc1Cl)N1CCN(c2ncccn2)CC1`, the activation was -0.59% (inactive).

Take `C=CCN(c1ccc(C(=O)Nc2ccc(OCc3ccccc3)cc2)cc1)S(C)(=O)=O`: the activation is 5% (active).

Regarding `Cc1ccc(S(=O)(=O)N/N=C/c2c[nH]c3ccc(Br)cc23)cc1`, the activation is 0.63% (inactive).

As for `COc1cc(OC)cc(-c2nc(-c3ccccc3)c(-c3cccs3)[nH]2)c1`, the activation is 0.0508% (inactive).

As to `CN1CCN(C(=O)c2ccc(-c3nc(NCc4ccccc4)c4ncn(Cc5ccc(C(F)(F)F)cc5)c4n3)cc2)CC1`, the activation is 0.228% (inactive).

On to `CCNC(=O)n1cc(-c2ccnc3ccccc23)c(-c2ccncc2)n1`, for which the activation is -0.919% (inactive).

For the compound `CC(C)NS(=O)(=O)c1ccc(OCC(=O)NC2CCCCCC2)cc1`, the activation was -1.64% (inactive).

With `c1ccc(NCc2cccc3ccccc23)nc1`, the activation is 5.45% (active).

As to `O=C(CN1C(=O)c2ccc([N+](=O)[O-])cc2C1=O)NC(c1ccccc1)c1ccccc1`, the activation is 0.498% (inactive).

Regarding `O=C1CC(N2CCN(c3ccc(Cl)cc3)CC2)C(=O)N1c1ccc(Cl)c(Cl)c1` (stereo not drawn), the activation is -0.621% (inactive).

Consider `CCC(CC)C(=O)N1CCN(Cc2nc3sc(C)c(C)c3c(=O)[nH]2)CC1`, for which the activation is 5.71% (active).

Regarding `COc1cc(/C=N/n2nnnc2N)ccc1OCCC(C)C`, the activation is 1.35% (inactive).

`CC(C)CC(C(=O)Nc1cccc([N+](=O)[O-])c1)N1C(=O)c2ccccc2C1=O` (stereo not drawn): the activation is 15.7% (active).

On to `COc1ccc(C(=O)NCC(=O)O)cc1[N+](=O)[O-]`, for which the activation was -1.88% (inactive).

Turning to `COC(=O)c1cc(CNC(=O)c2cc3ncccn3n2)cc(NC(=O)Cc2ccsc2)c1`, the activation is -0.0871% (inactive).

On to `CC(C)c1nc(CNC(=O)Cn2nnnc2CN2C[C@@H](C)O[C@@H](C)C2)cs1`, for which the activation is 0.432% (inactive).

`O=C(CSc1ccc(F)cc1)Nc1ccccc1-c1nc2ccccc2s1`: the activation was -0.819% (inactive).

Turning to `CCOC(=O)N1CCN(Cc2nc3c(c(=O)n(C)c(=O)n3C)n2CC(C)C)CC1`, the activation is -1.33% (inactive).

In the case of `CC(=O)Nc1ccc2c(c1)CN(Cc1ccccc1)CO2`, the activation is 1.47% (inactive).

In the case of `COc1ccc(/C=N/NC(=O)CN(C)C(=O)c2ccccc2)cc1`, the activation was -1.44% (inactive).

As for `CCCC(=O)NC(=S)Nc1ccc([N+](=O)[O-])cc1OC`, the activation is 0.167% (inactive).

As to `CCOC(=O)c1cccc(Nc2c(-c3ccccc3)c(=O)c2=O)c1`, the activation was -1.39% (inactive).

Turning to `Cc1sc(NC(=O)Cc2ccc([N+](=O)[O-])cc2)c(C#N)c1-c1ccccc1`, the activation is -0.519% (inactive).

Take `Cc1ccc(C(=O)NCC(=O)OCC(=O)Nc2cccc(Cl)c2)s1`: the activation was 0.82% (inactive).

On to `COc1cc(/C=N/NC(=O)c2cccs2)cc(OC)c1OC`, for which the activation is -1.73% (inactive).

As for `CCC(Cc1ccccc1)NC(=O)c1ccco1` (stereo not drawn), the activation is 0.495% (inactive).

Consider `CC(=O)N(c1nc(C=O)cs1)c1ccccc1F`, for which the activation was 1.55% (inactive).

In the case of `CCOC(=O)c1sc(NC(=O)C(C)Sc2nnc(CNC(=O)c3ccc(OC)cc3)n2Cc2ccccc2)c(C(=O)OCC)c1C` (stereo not drawn), the activation is -1.72% (inactive).

Regarding `CC1(C)C(=O)C2(C(=O)Nc3cccc(C(F)(F)F)c3)CCC1C2` (stereo not drawn), the activation is -0.111% (inactive).

For `Cc1cccc(NC(=O)CN2C(=O)S/C(=C\c3ccc(Br)s3)C2=O)c1`, the activation is 1.12% (inactive).

With `COc1ccc2nc(/C(C#N)=C\c3cc4c(cc3OC)OCO4)[nH]c2c1`, the activation was 5.68% (active).

Consider `CCCNc1ncnc2c1nc(Nc1cccc(N(C)C)c1)n2C(C)C`, for which the activation was -1% (inactive).

For `CCC(=O)Nc1c(C(=O)Nc2ccccc2)oc2ccccc12`, the activation was -0.454% (inactive).

As for `CCCn1ncc(CN2CCCC(N3CCC(CO)CC3)C2)c1C` (stereo not drawn), the activation is 6.31% (active).

For the compound `Cc1cccnc1-c1ccc2c(c1)CC(CNC(=O)[C@@H]1CCC(=O)N1)O2` (stereo partly drawn), the activation was 0.168% (inactive).

Consider `Cc1cc(N2C(=O)c3ccc(Oc4ccc(NC(=O)CSc5ccc(Cl)cc5)cc4)cc3C2=O)no1`, for which the activation was 1.59% (inactive).

With `CC(C)NC(=O)C12CCC(C)(C(=O)O1)C2(C)C` (stereo not drawn), the activation is 0.406% (inactive).

For the compound `O=C(Nc1ccccc1)c1cnc(NCCN2CCOCC2)s1`, the activation is -2.52% (inactive).

`CCC(C)NC(=O)c1sc2nc(C)nc(N3CCCCC3)c2c1C` (stereo not drawn): the activation is 2.24% (inactive).

With `COc1ccc(CCNC(=O)c2ccccc2C(=O)O)cc1OC`, the activation is -1.14% (inactive).

In the case of `C[C@H]1Cc2c(COc3ccccc3)nc3c(c2CO1)CN(C(=O)Nc1cccc(C#N)c1)CC3`, the activation is -0.449% (inactive).

With `Cc1ccc(S(=O)(=O)N(C)C)cc1NC(=S)NCCc1ccc(O)c(O)c1`, the activation is -0.323% (inactive).

On to `CCOC(=O)c1cccc(NC(=O)/C=C/c2ccccc2)c1`, for which the activation was 5.45% (active).

`COc1ccc(C2/C(=C(\O)c3ccc(F)cc3)C(=O)C(=O)N2CCCN2CCOCC2)cc1` (stereo not drawn): the activation was 1.83% (inactive).

With `Cc1ccccc1NC(=O)CCS(=O)(=O)c1ccc2c(c1)OCC(=O)N2`, the activation was -0.0759% (inactive).

With `COc1cccc(C(=O)Nc2ccc3oc(-c4ccccc4)nc3c2)c1`, the activation is -0.935% (inactive).

For the compound `COCC(=O)Nc1c(I)c(C(=O)NCC(O)CO)c(I)c(C(=O)N(C)CC(O)CO)c1I` (stereo not drawn), the activation is 6.28% (active).

`CC(=O)c1c(C)[nH]c(C(=O)N2CCN(c3ccc(Cl)cc3)CC2)c1C`: the activation is 5.19% (active).

For `O=CN1CCN(CCC(=O)Nc2ccccc2)CC1`, the activation was 5.13% (active).

For `NC(=O)c1nc(-c2ccccc2)nc2c1[nH]c(=O)n2-c1ccc(F)cc1`, the activation is 0.0137% (inactive).

Regarding `Cc1cc(=O)[nH]c(SCC(=O)Nc2cccc3ccccc23)n1`, the activation is 15.8% (active).

Consider `O=C(CN1CCOCC1)Nc1ncc(Cc2cc(Cl)cc(Cl)c2)s1`, for which the activation is -0.516% (inactive).
